This is part of a sample that, as a whole, favours compounds with a hit. Of some 83,000 tested, about 20% had one in any assay.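 48-hour exposure, single concentration, 96-well plates; percent growth endpoint where 0 means no net growth. Active: below 10.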 A number with no mark means an inactive call. The source made the active and inactive calls.

Common to all, as to test: NCI-60 one-dose screen, 48 h (100 = growth as untreated, 0 = no growth, -100 = all killed)
What all share (details): 10 µM unless noted

Assay [1] relates to NCI-H23 lung.
The subject of assay [2] is NCI-H226 lung.
Assay [3] has as its system NCI-H322M lung.
The test system of assay [4] is HOP-62 NSCLC.
Assay [5] deals with NCI-H460 lung.
The subject of assay [6] is HOP-92 NSCLC.
For assay [7], the system named is NCI-H522 lung.
Assay [8] relates to A549/ATCC NSCLC.
Assay [9] relates to 786-0 renal.
Assay [10] deals with COLO 205 colon.

Regarding `O=C1NC(=O)c2c1c1c3ccccc3ccc1c1[nH]c3ccc(Br)cc3c21`, the growth in assay [1] was 2.08% (active); in assay [2], 48.9%; in [3], 21%; in [4] it was 22.3%; in [5], 3.5% (active); in [6], 7.3% (active). Further, the growth in assay [7] is 20.1%; in assay [8], 18.8%; in assay [9], 30.7%; in [10], 9.33% (active).

For the compound `CSc1nnc(-c2cnn3c2NC(c2ccccc2)C3)n1-c1ccc(C(F)(F)F)cc1` (stereo not given), the growth in assay [1] is 72.6%; in [2], 73.5%; in assay [3], 72.3%; in assay [4], 61.1%; in assay [5], 61.8%; in [6] it was 64.3%. The growth in assay [7] was 26.1%; in [8], 45.5%; in assay [9], 66.1%; in assay [10] it was 63.9%.

Take `O=C(CCC(=O)N/N=C/c1ccccc1O)N/N=C/c1ccccc1O`: the growth is 61.2% in assay [1]; 61.8% in assay [2]; 29.3% in assay [3]; 36.2% in assay [4]; 44.4% in [5]; 57.1% in assay [6]. The growth is 51.8% in [7], 62.6% in assay [8], 69.7% in assay [9] and 35.4% in [10].

As to `C=C(C)[C@@H]1CC[C@]2(C(=O)NCC#CCN3CCN(C)CC3)CC[C@]3(C)[C@H](CC[C@@H]4[C@@](C)(CCC#N)[C@H](C(=C)C)CC[C@]43C)[C@@H]12`, the growth in assay [1] was 75.7%; in [2], 57.6%; in assay [3], 74.9%; in assay [4], 65.6%; in [5] it was 26.4%; in assay [6], 8.35% (active). Also, the growth was 68.5% in [7], 49.6% in assay [8], 54.5% in assay [9] and 57.8% in assay [10].

As for `CCN1C(=O)N(CC)C2C1NN=c1s/c(=C\c3cccc([N+](=O)[O-])c3)c(=O)n12` (stereo not given), the growth in assay [1] was 36.4%; in assay [2], 58.2%; in assay [3], 45.5%; in assay [4] it was 40%; in assay [5], 5.14% (active); in assay [6] it was 55.2%. Further, the growth in assay [7] is -4.92% (active); in [8] it was 20.2%; in assay [9], 25%; in assay [10], 1.16% (active).

With `O=c1oc2ccccc2cc1C1=NN=C(SCc2ccccc2)SC1`, the growth was 94.9% in [1]; 96.6% in assay [2]; 102% in [3]; 82.9% in [4]; 112% in assay [5]; 87.2% in assay [6]. Also, the growth in assay [7] is 89.2%; in [8], 96.6%; in assay [9], 94.8%; in assay [10], 113%.

Turning to `C/C(Nc1ccc(Cl)c(Cl)c1)=C1\CCOC1=O`, the growth in assay [1] is 93.3%; in assay [2], 90.4%; in [3], 101%; in assay [4], 80.3%; in assay [5], 92.5%; in [6] it was 75.6%. The growth in assay [7] was 58%; in assay [8], 88.6%; in assay [9] it was 81.7%; in assay [10] it was 134%.

Regarding `C=CC(=O)NCc1ccc(Nc2nccc(-c3ccc(N4CCCC4)c(C#N)c3)n2)cc1`, the growth in assay [1] was 49.7%; in [2], 39.9%; in assay [3] it was 41%; in assay [4] it was 17.1%; in [5], 23.3%; in assay [6], 36.8%. Moreover, the growth was 19.2% in [7], 19.2% in [8], 17.6% in assay [9] and 31.4% in assay [10].

For the compound `Cc1nc(-c2ccccc2)cc2c(O)c(C(=O)NN)[nH]c(=O)c12`, the growth is 103% in assay [1]; 104% in [2]; 92.7% in assay [3]; 107% in [4]; 106% in [5]; 85.6% in assay [6]. Moreover, the growth in assay [7] is 94.3%; in [8], 102%; in assay [9] it was 108%; in assay [10] it was 117%.

Take `CCN(CC)CCSc1nc(-c2ccccc2)c(C#N)c(=O)[nH]1`: the growth in assay [1] is 68.9%; in assay [2], 116%; in assay [3] it was 122%; in [4] it was 55%; in assay [5], 118%; in [6], 120%. The growth is 104% in assay [7], 113% in [8], 97.7% in assay [9] and 94.9% in assay [10].

For `Cc1ccc(C(C(N)=O)C(C(N)=O)c2ccccc2)cc1` (stereo not given), the growth in assay [1] was 111%; in [2], 109%; in assay [3] it was 121%; in assay [4] it was 111%; in [5], 112%; in assay [6], 99.5%. The growth in assay [7] was 102%; in assay [8], 95.3%; in assay [9] it was 102%; in assay [10] it was 115%.

For `C=C1C(=O)O[C@H]2[C@H]1CC/C(COC(=O)N[C@H]1C[C@H](O[C@H]3C[C@](O)(C(=O)CO)Cc4c(O)c5c(c(O)c43)C(=O)c3c(OC)cccc3C5=O)O[C@@H](C)[C@H]1O)=C\CC[C@@]1(C)O[C@@H]21`, the growth is 91.1% in assay [1]; 58.2% in assay [2]; 98.7% in [3]; 78.7% in assay [4]; 63.4% in assay [5]; -5.4% (active) in [6]. For the same compound, the growth was -50.2% (active) in [7], 77.2% in [8], 43.1% in assay [9] and 36.2% in [10].

Regarding `O=C1C(Cl)=C(Oc2ccccc2)C(=O)c2ccccc21`, the growth in assay [1] is 85.9%; in [2], 90.8%; in assay [3], 83.1%; in [4], 86%; in assay [5] it was 94.4%; in assay [6], 72.6%. For the same compound, the growth was -83.3% (active) in [7], 100% in assay [8], 94.1% in assay [9] and 32.3% in assay [10].

(Values after PubChem BioAssay (NCI).)
